# Measured values reported in ChEMBL document CHEMBL1961873, “Compounds: GSK PKIS; Assays: Nanosyn kinase panel” (2012).
# How the values were obtained:
# [1] = target: Sphingosine kinase 1 (Homo sapiens) (UniProt Q9NYA1); conditions: at 1 µM;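 also: mean SPHK1 inhibition value reported from the GSK PKIS kinase panel screen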
# [2] = target: T1, Sphingosine kinase 2 (Homo sapiens) (UniProt Q9NRA0); conditions: at 1 µM
# T1 sequence (whole entry): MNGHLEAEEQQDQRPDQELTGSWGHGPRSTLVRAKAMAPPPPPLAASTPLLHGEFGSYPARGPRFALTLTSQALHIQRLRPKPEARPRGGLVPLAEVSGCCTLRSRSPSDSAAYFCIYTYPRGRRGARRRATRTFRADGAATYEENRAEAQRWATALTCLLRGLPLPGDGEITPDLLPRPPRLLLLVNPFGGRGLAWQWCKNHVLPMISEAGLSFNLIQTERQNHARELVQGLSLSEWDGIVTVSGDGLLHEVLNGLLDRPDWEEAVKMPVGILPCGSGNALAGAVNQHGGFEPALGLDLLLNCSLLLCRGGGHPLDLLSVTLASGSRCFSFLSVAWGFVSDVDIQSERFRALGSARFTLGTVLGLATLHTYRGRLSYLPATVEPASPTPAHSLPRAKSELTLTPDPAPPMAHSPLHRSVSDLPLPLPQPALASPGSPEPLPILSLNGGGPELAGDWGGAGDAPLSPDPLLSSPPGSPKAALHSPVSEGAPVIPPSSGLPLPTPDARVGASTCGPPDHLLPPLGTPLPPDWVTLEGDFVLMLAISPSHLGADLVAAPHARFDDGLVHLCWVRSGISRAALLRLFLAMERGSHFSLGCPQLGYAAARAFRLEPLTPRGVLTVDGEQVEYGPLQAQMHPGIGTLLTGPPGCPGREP
# [3] = target: Casein kinase II subunit alpha (Homo sapiens) (UniProt P68400); conditions: at 0.1 µM
# [4] = target: Casein kinase II subunit alpha (Homo sapiens) (UniProt P68400); conditions: at 1 µM
# [5] = target: T2, Inhibitor of nuclear factor kappa-B kinase subunit alpha (Homo sapiens) (UniProt O15111); conditions: at 0.1 µM
# T2 sequence (whole entry): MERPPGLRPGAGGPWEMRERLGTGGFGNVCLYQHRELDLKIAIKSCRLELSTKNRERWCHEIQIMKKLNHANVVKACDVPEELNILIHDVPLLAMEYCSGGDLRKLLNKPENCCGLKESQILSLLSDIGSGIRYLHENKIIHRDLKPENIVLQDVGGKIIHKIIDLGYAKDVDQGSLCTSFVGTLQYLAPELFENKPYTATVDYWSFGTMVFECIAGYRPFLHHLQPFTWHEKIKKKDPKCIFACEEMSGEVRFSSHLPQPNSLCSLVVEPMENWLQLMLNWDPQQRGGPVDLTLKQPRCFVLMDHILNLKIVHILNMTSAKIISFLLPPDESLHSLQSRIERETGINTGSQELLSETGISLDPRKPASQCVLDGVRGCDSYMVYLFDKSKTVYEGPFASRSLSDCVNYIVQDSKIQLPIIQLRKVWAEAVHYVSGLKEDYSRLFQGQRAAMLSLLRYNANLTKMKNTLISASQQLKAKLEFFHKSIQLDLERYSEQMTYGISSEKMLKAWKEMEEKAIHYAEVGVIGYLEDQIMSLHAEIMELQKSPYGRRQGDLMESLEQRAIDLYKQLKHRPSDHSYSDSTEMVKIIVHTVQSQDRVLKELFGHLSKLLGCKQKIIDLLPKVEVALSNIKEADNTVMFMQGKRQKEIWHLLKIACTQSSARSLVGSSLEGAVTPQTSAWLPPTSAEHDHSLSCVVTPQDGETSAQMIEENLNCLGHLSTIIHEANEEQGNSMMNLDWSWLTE
# [6] = target: T2, Inhibitor of nuclear factor kappa-B kinase subunit alpha (Homo sapiens); conditions: at 1 µM
# [7] = target: T3, Inhibitor of nuclear factor kappa-B kinase subunit beta (Homo sapiens) (UniProt O14920); conditions: at 0.1 µM
# T3 sequence (whole entry): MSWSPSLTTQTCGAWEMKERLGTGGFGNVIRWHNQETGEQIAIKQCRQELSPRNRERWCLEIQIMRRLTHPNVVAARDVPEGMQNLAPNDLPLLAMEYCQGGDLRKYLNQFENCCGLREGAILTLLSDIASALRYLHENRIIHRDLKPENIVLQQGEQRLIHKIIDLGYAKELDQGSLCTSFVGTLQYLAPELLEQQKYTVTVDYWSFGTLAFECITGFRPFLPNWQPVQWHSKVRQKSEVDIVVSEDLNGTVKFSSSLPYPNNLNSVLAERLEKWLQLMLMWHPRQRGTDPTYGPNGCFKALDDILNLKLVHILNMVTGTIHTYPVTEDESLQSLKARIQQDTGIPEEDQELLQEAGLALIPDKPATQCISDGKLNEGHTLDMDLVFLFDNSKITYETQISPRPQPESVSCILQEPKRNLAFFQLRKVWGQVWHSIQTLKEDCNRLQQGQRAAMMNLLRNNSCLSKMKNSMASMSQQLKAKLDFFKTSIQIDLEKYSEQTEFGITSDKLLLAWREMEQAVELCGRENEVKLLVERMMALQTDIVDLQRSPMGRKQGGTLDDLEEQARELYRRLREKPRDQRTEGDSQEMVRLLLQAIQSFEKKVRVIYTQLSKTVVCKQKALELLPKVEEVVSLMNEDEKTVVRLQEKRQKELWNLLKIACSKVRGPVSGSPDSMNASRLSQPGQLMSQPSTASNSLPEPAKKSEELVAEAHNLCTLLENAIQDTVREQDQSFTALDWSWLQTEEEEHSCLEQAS
# [8] = target: T3, Inhibitor of nuclear factor kappa-B kinase subunit beta (Homo sapiens); conditions: at 1 µM
# [9] = target: T4, Inhibitor of nuclear factor kappa-B kinase subunit epsilon (Homo sapiens) (UniProt Q14164); conditions: at 0.1 µM
# T4 sequence (whole entry): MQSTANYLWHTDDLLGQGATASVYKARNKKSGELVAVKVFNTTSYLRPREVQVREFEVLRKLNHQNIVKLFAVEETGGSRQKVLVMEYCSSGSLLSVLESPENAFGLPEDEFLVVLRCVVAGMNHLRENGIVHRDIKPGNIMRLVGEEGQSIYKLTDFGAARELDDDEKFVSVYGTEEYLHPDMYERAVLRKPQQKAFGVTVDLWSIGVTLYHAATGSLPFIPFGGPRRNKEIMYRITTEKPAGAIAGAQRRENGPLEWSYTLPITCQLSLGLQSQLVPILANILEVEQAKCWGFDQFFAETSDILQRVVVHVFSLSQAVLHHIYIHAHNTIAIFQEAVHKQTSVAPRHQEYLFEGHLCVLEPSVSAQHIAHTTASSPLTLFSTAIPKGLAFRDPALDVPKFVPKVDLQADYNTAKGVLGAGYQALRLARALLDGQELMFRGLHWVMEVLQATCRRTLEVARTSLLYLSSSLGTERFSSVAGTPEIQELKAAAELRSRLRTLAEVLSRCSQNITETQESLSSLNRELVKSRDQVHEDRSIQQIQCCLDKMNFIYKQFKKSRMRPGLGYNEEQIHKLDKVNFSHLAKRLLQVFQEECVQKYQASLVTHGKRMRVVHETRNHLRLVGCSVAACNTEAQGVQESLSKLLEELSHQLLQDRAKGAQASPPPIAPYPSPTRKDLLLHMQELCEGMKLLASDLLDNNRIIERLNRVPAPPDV
# [10] = target: T4, Inhibitor of nuclear factor kappa-B kinase subunit epsilon (Homo sapiens); conditions: at 1 µM
# [11] = target: T5, Serine/threonine-protein kinase Nek1 (Homo sapiens) (UniProt Q96PY6); conditions: at 0.1 µM
# T5 sequence (whole entry): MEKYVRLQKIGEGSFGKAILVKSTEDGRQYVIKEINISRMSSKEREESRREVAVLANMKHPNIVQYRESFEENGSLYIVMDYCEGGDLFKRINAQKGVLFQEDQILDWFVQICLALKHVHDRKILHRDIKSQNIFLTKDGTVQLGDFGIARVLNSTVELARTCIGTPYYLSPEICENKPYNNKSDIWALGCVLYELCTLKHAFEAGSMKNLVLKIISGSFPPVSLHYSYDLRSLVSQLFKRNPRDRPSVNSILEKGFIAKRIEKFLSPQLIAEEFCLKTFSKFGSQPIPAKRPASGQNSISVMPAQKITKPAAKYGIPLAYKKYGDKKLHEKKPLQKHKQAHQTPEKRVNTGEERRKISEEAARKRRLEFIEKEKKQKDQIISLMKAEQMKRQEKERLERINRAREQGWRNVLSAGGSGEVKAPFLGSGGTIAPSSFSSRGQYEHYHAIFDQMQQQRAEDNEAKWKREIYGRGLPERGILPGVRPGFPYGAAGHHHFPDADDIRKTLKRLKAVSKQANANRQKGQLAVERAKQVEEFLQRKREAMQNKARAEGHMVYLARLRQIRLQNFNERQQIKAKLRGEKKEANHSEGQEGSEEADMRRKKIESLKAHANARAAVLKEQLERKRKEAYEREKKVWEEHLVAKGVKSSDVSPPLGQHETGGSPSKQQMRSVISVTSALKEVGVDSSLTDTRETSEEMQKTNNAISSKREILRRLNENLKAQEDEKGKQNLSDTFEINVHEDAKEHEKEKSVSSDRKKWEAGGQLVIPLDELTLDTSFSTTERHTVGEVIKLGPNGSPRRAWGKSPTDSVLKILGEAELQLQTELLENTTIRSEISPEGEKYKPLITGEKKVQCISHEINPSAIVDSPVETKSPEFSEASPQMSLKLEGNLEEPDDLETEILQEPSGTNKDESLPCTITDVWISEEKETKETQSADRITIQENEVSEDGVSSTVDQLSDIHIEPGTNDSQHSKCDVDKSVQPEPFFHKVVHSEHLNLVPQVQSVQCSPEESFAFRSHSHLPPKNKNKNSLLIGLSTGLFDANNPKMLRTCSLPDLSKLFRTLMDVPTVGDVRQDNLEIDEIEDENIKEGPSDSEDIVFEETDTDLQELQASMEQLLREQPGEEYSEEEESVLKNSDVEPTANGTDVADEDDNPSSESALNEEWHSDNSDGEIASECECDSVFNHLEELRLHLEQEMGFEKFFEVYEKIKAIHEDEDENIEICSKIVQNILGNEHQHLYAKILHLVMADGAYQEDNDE
# [12] = target: T5, Serine/threonine-protein kinase Nek1 (Homo sapiens); conditions: at 1 µM
# [13] = target: T6, Serine/threonine-protein kinase Nek2 (Homo sapiens) (UniProt P51955); conditions: at 0.1 µM
# T6 sequence (whole entry): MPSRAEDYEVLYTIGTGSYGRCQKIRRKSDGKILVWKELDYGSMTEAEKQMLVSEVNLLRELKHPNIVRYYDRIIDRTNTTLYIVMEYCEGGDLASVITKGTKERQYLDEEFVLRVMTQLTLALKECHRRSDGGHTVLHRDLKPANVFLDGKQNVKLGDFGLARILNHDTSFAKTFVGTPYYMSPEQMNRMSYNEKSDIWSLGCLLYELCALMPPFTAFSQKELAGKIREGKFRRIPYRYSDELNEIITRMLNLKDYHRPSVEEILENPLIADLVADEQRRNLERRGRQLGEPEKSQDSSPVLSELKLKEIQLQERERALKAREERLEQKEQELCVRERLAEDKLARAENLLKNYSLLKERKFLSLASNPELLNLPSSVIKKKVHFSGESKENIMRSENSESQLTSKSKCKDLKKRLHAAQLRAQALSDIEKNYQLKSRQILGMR
# [14] = target: T6, Serine/threonine-protein kinase Nek2 (Homo sapiens); conditions: at 1 µM
# [15] = target: Serine/threonine-protein kinase Nek6 (Homo sapiens) (UniProt Q9HC98); conditions: at 0.1 µM
# [16] = target: Serine/threonine-protein kinase Nek6 (Homo sapiens) (UniProt Q9HC98); conditions: at 1 µM
# [17] = target: Serine/threonine-protein kinase Nek7 (Homo sapiens) (UniProt Q8TDX7); conditions: at 0.1 µM
# [18] = target: Serine/threonine-protein kinase Nek7 (Homo sapiens) (UniProt Q8TDX7); conditions: at 1 µM
# [19] = target: T7, Serine/threonine-protein kinase Nek9 (Homo sapiens) (UniProt Q8TD19); conditions: at 0.1 µM;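 also: reported value is the mean percent inhibition of NEK9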
# T7 sequence (whole entry): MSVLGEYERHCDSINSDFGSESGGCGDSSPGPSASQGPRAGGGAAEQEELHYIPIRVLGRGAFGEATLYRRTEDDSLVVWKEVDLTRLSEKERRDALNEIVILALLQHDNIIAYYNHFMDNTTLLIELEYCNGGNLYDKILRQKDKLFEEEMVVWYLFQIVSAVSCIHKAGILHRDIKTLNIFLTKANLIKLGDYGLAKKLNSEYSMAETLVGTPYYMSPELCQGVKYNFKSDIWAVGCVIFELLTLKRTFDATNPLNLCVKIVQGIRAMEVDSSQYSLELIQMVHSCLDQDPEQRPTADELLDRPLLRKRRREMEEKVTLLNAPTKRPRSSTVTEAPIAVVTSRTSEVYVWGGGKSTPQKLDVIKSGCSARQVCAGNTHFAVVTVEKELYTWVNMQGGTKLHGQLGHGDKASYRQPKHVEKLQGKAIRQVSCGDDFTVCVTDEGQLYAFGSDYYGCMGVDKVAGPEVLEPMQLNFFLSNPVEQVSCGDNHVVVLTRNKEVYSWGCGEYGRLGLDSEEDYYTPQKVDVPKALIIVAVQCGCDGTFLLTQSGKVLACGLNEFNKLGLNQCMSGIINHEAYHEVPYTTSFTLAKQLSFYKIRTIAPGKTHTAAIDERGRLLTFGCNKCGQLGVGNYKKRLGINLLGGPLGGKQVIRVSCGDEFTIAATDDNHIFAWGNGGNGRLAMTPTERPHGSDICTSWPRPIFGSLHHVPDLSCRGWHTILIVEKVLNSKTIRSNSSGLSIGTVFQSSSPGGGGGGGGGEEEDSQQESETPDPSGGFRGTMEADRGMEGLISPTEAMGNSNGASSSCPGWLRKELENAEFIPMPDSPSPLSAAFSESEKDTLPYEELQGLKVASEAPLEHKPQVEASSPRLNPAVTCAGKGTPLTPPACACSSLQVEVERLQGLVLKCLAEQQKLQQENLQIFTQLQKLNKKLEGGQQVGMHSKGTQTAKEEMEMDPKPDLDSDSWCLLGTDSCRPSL
# Chain of Serine/threonine-protein kinase Nek7 (Homo sapiens) (Q8TDX7 whole entry, looked up): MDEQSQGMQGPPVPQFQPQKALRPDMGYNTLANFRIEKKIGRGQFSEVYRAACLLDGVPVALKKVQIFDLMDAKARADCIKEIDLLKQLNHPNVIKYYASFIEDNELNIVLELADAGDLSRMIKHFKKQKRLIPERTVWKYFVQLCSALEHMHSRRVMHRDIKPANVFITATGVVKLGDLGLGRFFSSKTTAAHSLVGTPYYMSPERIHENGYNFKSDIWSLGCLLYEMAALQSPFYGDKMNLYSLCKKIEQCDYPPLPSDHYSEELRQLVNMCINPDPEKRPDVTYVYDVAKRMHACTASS
# Chain of Casein kinase II subunit alpha (Homo sapiens) (P68400 whole entry, looked up): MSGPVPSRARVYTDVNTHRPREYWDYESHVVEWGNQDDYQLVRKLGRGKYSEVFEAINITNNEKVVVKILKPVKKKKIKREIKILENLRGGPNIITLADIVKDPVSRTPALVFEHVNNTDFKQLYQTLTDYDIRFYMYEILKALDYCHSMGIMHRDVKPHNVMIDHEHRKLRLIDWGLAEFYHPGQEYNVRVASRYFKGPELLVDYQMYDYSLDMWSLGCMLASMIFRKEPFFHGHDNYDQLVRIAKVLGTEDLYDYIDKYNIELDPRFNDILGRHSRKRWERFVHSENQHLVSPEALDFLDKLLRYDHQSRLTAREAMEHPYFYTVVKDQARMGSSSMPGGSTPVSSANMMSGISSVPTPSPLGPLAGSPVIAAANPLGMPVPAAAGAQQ
# Chain of Serine/threonine-protein kinase Nek6 (Homo sapiens) (Q9HC98 whole entry): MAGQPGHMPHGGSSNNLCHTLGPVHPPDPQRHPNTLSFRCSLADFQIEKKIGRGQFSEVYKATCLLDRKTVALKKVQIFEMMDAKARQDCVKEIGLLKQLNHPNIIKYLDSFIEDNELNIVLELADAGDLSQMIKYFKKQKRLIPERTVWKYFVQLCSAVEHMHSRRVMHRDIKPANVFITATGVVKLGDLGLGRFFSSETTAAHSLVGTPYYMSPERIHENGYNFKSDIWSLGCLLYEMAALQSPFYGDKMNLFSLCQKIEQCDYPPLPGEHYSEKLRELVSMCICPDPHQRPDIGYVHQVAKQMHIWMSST
# Chain of Sphingosine kinase 1 (Homo sapiens) (Q9NYA1 whole entry): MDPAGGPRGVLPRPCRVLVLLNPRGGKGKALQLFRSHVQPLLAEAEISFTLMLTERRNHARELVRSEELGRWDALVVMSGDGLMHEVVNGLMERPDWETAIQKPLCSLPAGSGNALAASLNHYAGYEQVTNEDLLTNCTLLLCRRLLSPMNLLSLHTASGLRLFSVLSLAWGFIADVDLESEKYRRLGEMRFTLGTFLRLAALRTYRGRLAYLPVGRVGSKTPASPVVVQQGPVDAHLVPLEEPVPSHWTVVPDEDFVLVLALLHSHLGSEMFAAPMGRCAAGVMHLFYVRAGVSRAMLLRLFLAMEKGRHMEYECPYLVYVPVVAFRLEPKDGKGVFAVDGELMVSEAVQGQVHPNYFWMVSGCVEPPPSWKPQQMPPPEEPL
smiles,measurement,setting,value
C[C@@H](Oc1cc(-n2cnc3ccc(OCC4CCN(C)CC4)cc32)sc1C(N)=O)c1ccccc1Cl,inhibition,[1],1.57%
same,inhibition,[2],-0.12%
same,inhibition,[3],6.48%
same,inhibition,[4],19.4%
same,inhibition,[5],5.03%
same,inhibition,[6],1.69%
same,inhibition,[7],1.98%
same,inhibition,[8],3.37%
same,inhibition,[9],2.73%
same,inhibition,[10],7.27%
same,inhibition,[11],17.6%
same,inhibition,[12],54.1%
same,inhibition,[13],22.1%
same,inhibition,[14],64.9%
same,inhibition,[15],0.14%
same,inhibition,[16],0.47%
same,inhibition,[17],4.32%
same,inhibition,[18],9.78%
same,inhibition,[19],77.4%
